# ADAM17 inh – inhibits human ADAM17. recombinant ADAM17, EDANS/DABCYL FRET peptide cleavage. inhibition, % at 6.95 µM. 0.83% of 370,000 active;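 active = inhibition above the mean of compounds lying between control limits plus 3 SD, set per campaign, cut at about 8.5% in these data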
# ADAM10 inh – inhibitors of human ADAM10; AID 720582; recombinant ADAM10, EDANS/DABCYL FRET peptide cleavage, 3 h; 0.62% of 370,000 active; inhibition, % at 7 µM;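 active = inhibition above a per-campaign cutoff equal to the mean of compounds falling between control-based bounds plus 3 SD, cut at about 20% in these data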
# Target sequence (O14672 214-748 limits assumed): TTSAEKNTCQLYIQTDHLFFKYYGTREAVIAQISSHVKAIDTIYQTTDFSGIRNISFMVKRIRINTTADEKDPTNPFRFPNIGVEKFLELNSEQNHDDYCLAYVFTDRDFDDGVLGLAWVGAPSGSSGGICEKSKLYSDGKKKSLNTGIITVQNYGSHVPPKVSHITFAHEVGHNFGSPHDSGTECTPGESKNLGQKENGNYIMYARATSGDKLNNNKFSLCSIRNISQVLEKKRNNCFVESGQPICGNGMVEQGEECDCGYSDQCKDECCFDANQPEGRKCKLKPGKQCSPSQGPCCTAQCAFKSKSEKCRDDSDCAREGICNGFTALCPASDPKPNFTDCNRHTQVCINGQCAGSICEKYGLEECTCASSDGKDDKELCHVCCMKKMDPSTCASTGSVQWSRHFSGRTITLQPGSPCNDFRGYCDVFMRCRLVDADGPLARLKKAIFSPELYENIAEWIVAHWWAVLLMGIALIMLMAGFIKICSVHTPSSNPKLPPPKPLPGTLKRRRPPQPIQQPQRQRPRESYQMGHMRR
# GRIN3A LBD mod – modulates the human NR3A ligand-binding domain; AID 1259313; NR3A LBD differential scanning fluorimetry, Tm shift; 0% = protein alone, 100% = glycine-bound protein; 2.5% of 340,000 active; Tm shift relative to glycine control, % at 25 µM;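 active = melting temperature shift of at least 10% of the positive control shift, at one fixed dose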
# aDG glyco up – alpha-DG glycosylation activation; Pro5-aDG cells, alpha-DG glycosylation AlphaScreen (IIH6); 0% Pro5, 100% B10-LARGE cell signal; activation, % at 10 µM; 0.22% of 360,000 active;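 active = activation of at least 8% versus controls, or a plate z-score of at least 8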;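 also: Pro5 are CHO cells carrying HIG-tagged alpha-DG that lacks glycosylation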
# FAS-TE inh – FAS thioesterase (human) inhibition | 0.67% of 360,000 active | P49327 | inhibition, % at 15 µM | recombinant FAS-TE, OMFH fluorogenic substrate, fluorescence endpoint;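 active = compounds whose normalised, plate-corrected inhibition of enzyme fluorescence in the single-dose primary screen is 50% or more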
# FAS-TE conf – confirmation of human fatty acid synthase thioesterase inhibitors | shares compounds with FAS-TE inh | AID 624325 | 45% of 2,300 active | inhibition, % at 15 µM | recombinant FAS-TE, OMFH fluorogenic substrate, fluorescence;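 active = compounds inhibiting the enzyme by at least 50% at 15 µM in any one of the replicates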
# Hits are given with their value; n = inactive; x = no result given. The list is not random: actives were taken first. Their share in the collection is about 4%.
SMILES,ADAM17 inh,ADAM10 inh,GRIN3A LBD mod,aDG glyco up,FAS-TE inh,others
C=CCn1c(O)c(C=NC2CCN(Cc3ccccc3)CC2)c(=O)[nH]c1=O,n,n,n,n,n,
COC(=O)C1=C(c2ccc(F)cc2OCc2ccccc2)C[C@@H]2CC[C@H]1N2C(=O)NCc1ccc2c(c1)OCO2,n,21.6,n,n,n,
O=c1[nH]c(=S)[nH]c(O)c1N=Nc1cc(S(=O)(=O)Nc2ccc(Cl)cc2)ccc1Cl,n,n,12.8,n,n,
Cc1c2ccncc2c(C)c2c1[nH]c1ccccc12,x,x,n,n,n,
CCOC(=O)CNC(=O)N1Cc2cc(-c3ccccc3)ccc2-n2nncc2C1,n,n,x,n,n,
CCC(C)n1c(O)c(C=NCC2CCCO2)c(=O)[nH]c1=S (stereo not drawn),n,n,n,n,n,
C=C1C(O)[C@@H]2O[C@]3(CC[C@H](/C=C/C(C)[C@@H]4CC(C)=CC5(O[C@H](C[C@@](C)(O)C(=O)O)CCC5O)O4)O3)CC[C@H]2O[C@@H]1C(O)CC(C)[C@H]1OC2(CCCCO2)CCC1C (stereo partly drawn),x,x,12.9,x,x,
CC(C)c1onc(C(=O)N2CCC3(CC2)OCCO3)c1[N+](=O)[O-],n,n,16.3,n,n,
Cc1cccc(NP(=O)(Oc2ccccc2F)Oc2ccccc2F)c1C,n,n,23.6,n,n,
CN(C)C(=S)SSC(=S)N(C)C,n,n,19.3,n,n,
CC(=O)c1ccc(OC(=O)N(C)c2ccccc2)cc1,n,n,n,n,n,
C[N+](C)(C)CC(=O)O,n,n,13.2,n,n,
COc1cccc(CN2CC=C(c3ccc(F)cc3)CC2)c1,n,n,n,n,n,
Cc1ccccc1NC(=O)Cc1nc(COC(=O)Cc2ccccc2)cs1,n,n,n,n,n,
CCC(C)OC(=O)c1c(N)n(Cc2cccs2)c2nc3ccccc3nc12 (stereo not drawn),n,n,n,n,n,
Cc1c(N=Nc2c(O)n(Cc3ccccc3)c(=O)[nH]c2=O)c(=O)n(-c2ccccc2)n1C,n,n,14.8,n,n,
COP(=S)(OC)Oc1ccc(Sc2ccc(OP(=S)(OC)OC)cc2)cc1,n,n,n,n,n,
COC(=O)C1=C(c2ccc(-c3ccccc3)c(F)c2)C[C@@H]2CC[C@H]1N2C(=O)NCc1cc(C)oc1C(F)(F)F,n,n,n,n,n,
CCCCn1c(=O)c(C(=O)Nc2ccc(C)cn2)c(O)c2ccccc21,x,x,n,n,n,
NS(=O)(=O)c1ccc(N=Nc2c(O)[nH]c(=S)[nH]c2=O)cc1,n,n,n,n,n,
Cc1[nH]n(-c2ccccc2)c(=O)c1C(c1ccc([N+](=O)[O-])cc1)c1c(C)[nH]n(-c2ccccc2)c1=O,x,x,n,n,85.4,FAS-TE conf=79.0
Cc1ccc(CCN2CC(C(=O)N3CCC4(CC3)OCCO4)CC2=O)cc1 (stereo not drawn),n,n,n,n,n,
O=C(C[N+]12CCC(CC1)C(CO)C2)c1ccc([N+](=O)[O-])cc1 (stereo not drawn),n,n,n,n,n,
O=C1/C(=C/c2ccccc2)C[C@@]2(O)[C@H]3Cc4ccc(O)c5c4[C@@]2(CCN3CC2CC2)C1O5 (stereo partly drawn),x,x,n,n,n,
Cc1cc(C)cc(N2C(=O)NC(=O)/C(=C\C=C\c3ccco3)C2=O)c1,n,n,11.7,n,n,
SMILES,ADAM17 inh,ADAM10 inh,GRIN3A LBD mod,aDG glyco up,FAS-TE inh,others
C=CCn1c(O)c(C(C)=Nc2cccc(C(F)(F)F)c2)c(=O)[nH]c1=O,n,n,12.5,n,n,
COC(=O)C1=C(N)Oc2c(c(=O)oc3ccccc23)[C@]12C(=O)N(C)c1ccccc12,n,n,16.9,n,n,
COc1ccc(-c2cc(=NCC(=O)O)c3ccccc3o2)cc1,x,x,13.3,n,n,
CCOc1ccc(NC(=O)c2ccc(NC(=O)COC(=O)Cc3ccccc3)cc2)cc1,n,n,17.3,n,n,
CCN1C[C@]2(CO)CC[C@H](OC)[C@@]34C2[C@H](OC)[C@@](O)(C13)[C@@]1(O)C[C@H](OC)[C@H]2C[C@@H]4[C@@H]1[C@H]2OC,n,n,n,n,n,
Nc1c(C(=O)OCc2ccccc2)c2nc3ccccc3nc2n1Cc1cccs1,n,n,14.4,n,n,
O=C(Nc1ccc(Cl)cc1)OC1CN2CCC1CC2 (stereo not drawn),n,n,n,n,n,
Cc1ccc2c(c1)C1CN(C)CCC1N2C(=O)COc1ccc(S(=O)(=O)N2CCOCC2)cc1 (stereo not drawn),n,n,n,n,n,
Clc1cccc(N2Cc3cc(N4CCOCC4)ccc3-n3nncc3C2)c1,n,n,x,n,n,
O=C(O)CNC1c2ccccc2CSc2ccccc21 (stereo not drawn),n,n,n,n,n,
OC1CCCCC1N1CCC(c2ccccc2)CC1 (stereo not drawn),n,n,n,n,n,
O=C(Nc1cccc(Cl)c1)OC1CN2CCC1CC2 (stereo not drawn),n,n,41.7,n,n,
COc1ccc(-c2cc(=NCCCCCC(=O)O)c3cc(C)ccc3o2)cc1,n,n,n,n,n,
Cc1cc(OCc2ccc([N+](=O)[O-])cc2)c2c3c(c(=O)oc2c1)CCCC3,n,n,n,n,n,
CCN(CC)c1ccc(/C=C2\C(=O)NC(=O)N(Cc3ccco3)C2=O)cc1,n,n,23.6,n,n,
O=c1[nH]c(=S)n(-c2ccccc2F)c(O)c1C=NCc1ccco1,n,n,14.4,n,n,
c1ccc(C2OCCN3CCCCC23)cc1 (stereo not drawn),n,n,10.9,n,n,
Nc1c(C(=O)NCCc2ccccc2)c2nc3ccccc3nc2n1CCN1CCOCC1,n,n,11.6,n,n,
O=[N+]([O-])c1ccc(N2CCCCCC2)c2ncccc12,n,n,21.2,n,n,
CCN1CCN(Cc2ccccc2C)CC1,n,n,40.3,n,n,
CCOC(=O)N(c1ccccc1)P1(=S)OCCO1,n,n,n,n,n,
c1ccc2c(c1)[nH]c1cnccc12,n,n,14.3,n,n,
Oc1cc(O)cc(/C=C/c2ccc(O)cc2O)c1,x,x,11.3,n,n,
Cc1ccc(NP(=O)(Oc2ccccc2)Oc2ccccc2)cc1,n,n,n,n,n,
CC1C(c2ccccc2)OCCN1C (stereo not drawn),n,n,11.2,n,n,
O=c1[nH]c(=O)n(CCC2=CCCCC2)c(O)c1C=NC1CCN(Cc2ccccc2)CC1,8.9,n,n,n,n,
CCc1c(C)nc(N)nc1N1N=C1SCC(N)=O,n,n,n,n,n,
CC(C)(C)c1cc(O)ccc1O,n,n,x,x,x,
CCN1CCOC(c2ccccc2)C1 (stereo not drawn),n,n,n,n,n,
Cc1ccc(OP(=O)(NCc2ccccc2)Oc2ccc(C)cc2)cc1,n,n,13.4,n,n,
